Test results reported in PubChem BioAssay (NCATS).
Results filed as inconclusive are left out. Where a call stands in place of a potency, no number is given. Activity calls are given as the source filed them. Unless noted, calls come from the whole dose curve; as a rule, active = well fitted curve in the direction sought with a large enough effect; inconclusive = small, poorly fitted or top-dose-only effect, or another doubt; inactive = no such curve, though single readings can be large; an effect the other way counts as inactive or inconclusive.

How the values were obtained:
[1] = NS1 protein of Zika virus - qHTS assay to identify small molecule inhibitors in human HEK 293 cells (AID 1347053); note: series mostly up to about 46 µM; nearly all actives have a fitted effect of over 55% in size
Procedure, shortened: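 Readout was TR-FRET using paired anti-NS1 antibodies after 24 h infection of HEK 293 cells with ZIKV MR766 (MOI = 0.5). Compound preceded virus by 1 h; reduced signal reflects lower NS1 expression.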

[2] = qHTS for Inhibitors of the Functional Ribonucleoprotein Complex (vRNP) of Lassa (LASV) Arenavirus: LASV Primary Screen - GLuc reporter signal (AID 1347082; calls by dose curve; tested in HEK293 reporter line; note: series mostly up to about 57 µM; nearly all actives have a fitted effect of over 60% in size)
[3] = qHTS for Inhibitors of the Functional Ribonucleoprotein Complex (vRNP) of Lassa (LASV) Arenavirus: Viability assay - alamar blue signal for LASV Primary Screen (AID 1347083; calls by dose curve; tested in HEK293 reporter line; note: series mostly up to about 57 µM; nearly all actives have a fitted effect of over 80% in size)
[4] = qHTS for Inhibitors of the Functional Ribonucleoprotein Complex (vRNP) of Lymphocytic Choriomeningitis Arenaviruses (LCMV): Viability assay - alamar blue signal for LCMV Primary Screen (AID 1347085; calls by dose curve; tested in HEK293 reporter line; note: series mostly up to about 57 µM; nearly all actives have a fitted effect of over 80% in size)
[5] = target: Nucleoprotein (Lymphocytic choriomeningitis virus (strain Armstrong)) (UniProt P09992); experiment: qHTS for Inhibitors of the Functional Ribonucleoprotein Complex (vRNP) of Lymphocytic Choriomeningitis Arenaviruses (LCMV): LCMV Primary Screen - GLuc reporter signal (AID 1347086; calls by dose curve; note: series mostly up to about 57 µM; nearly all actives have a fitted effect of over 70% in size)
Chain of Nucleoprotein (Lymphocytic choriomeningitis virus (strain Armstrong)) (P09992 whole entry, looked up): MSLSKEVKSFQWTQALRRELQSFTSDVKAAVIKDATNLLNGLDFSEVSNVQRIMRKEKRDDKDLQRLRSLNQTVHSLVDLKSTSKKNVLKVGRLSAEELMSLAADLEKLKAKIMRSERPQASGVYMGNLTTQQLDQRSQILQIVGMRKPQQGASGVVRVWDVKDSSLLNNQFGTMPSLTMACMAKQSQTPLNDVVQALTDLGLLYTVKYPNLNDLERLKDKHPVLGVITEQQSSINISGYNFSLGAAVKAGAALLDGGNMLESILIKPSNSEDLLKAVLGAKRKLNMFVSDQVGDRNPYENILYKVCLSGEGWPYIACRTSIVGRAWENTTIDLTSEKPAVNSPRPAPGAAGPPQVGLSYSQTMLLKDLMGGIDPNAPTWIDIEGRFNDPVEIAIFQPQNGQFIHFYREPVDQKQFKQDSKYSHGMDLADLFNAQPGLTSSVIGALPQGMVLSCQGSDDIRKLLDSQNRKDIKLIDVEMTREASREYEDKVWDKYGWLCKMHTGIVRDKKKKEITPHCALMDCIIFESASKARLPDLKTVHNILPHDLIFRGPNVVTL

[6] = qHTS of pediatric cancer cell lines to identify multiple opportunities for drug repurposing: Primary screen for TC32 cells (AID 1347089); note: nearly all actives have a fitted effect of over 60% in size
Procedure, shortened: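 Measured quantity: luminescence from CellTiter-Glo, reflecting metabolically active TC32 cells following 48 h of compound. Curves came straight from multi-point titrations, with 8 or 11 points in primary and 11 in confirmatory screening.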

[7] = qHTS of pediatric cancer cell lines to identify multiple opportunities for drug repurposing: Primary screen for DAOY cells (AID 1347090); note: series mostly up to about 46 µM; nearly all actives have a fitted effect of over 55% in size
Procedure, shortened: (§1)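 Eight- or eleven-point concentration series, 48 h treatment at 37 degrees C in growth media; readout CellTiter-Glo luminescence. Potency and efficacy were taken from the concentration-response curves.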

[8] = qHTS of pediatric cancer cell lines to identify multiple opportunities for drug repurposing: Primary screen for SJ-GBM2 cells (AID 1347091); note: potency is the fitted concentration of half-maximal effect
Procedure, shortened: as §1

[9] = qHTS of pediatric cancer cell lines to identify multiple opportunities for drug repurposing: Primary screen for A673 cells (AID 1347092); note: nearly all actives have a fitted effect of over 45% in size
Procedure, shortened: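 Cells are plated, rested 5 h, dosed by pintool, incubated 48 h, then lysed with CellTiter-Glo and read by luminescence. DMSO is the neutral control; bortezomib at 2.3 uM final is the positive control.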

[10] = qHTS of pediatric cancer cell lines to identify multiple opportunities for drug repurposing: Primary screen for SK-N-MC cells (AID 1347093); note: potency is the fitted concentration of half-maximal effect
Procedure, shortened: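 Metabolically active cells were quantified by ATP-dependent luminescence (CellTiter-Glo, 15 min at room temperature) following 48 h treatment. Cells had been plated at 500-1,000 per well and settled for 5 h beforehand.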

[11] = qHTS of pediatric cancer cell lines to identify multiple opportunities for drug repurposing: Primary screen for BT-37 cells (AID 1347094); note: series mostly up to about 57 µM
Procedure, shortened: (§2)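 500-1,000 cells/well; 5 h pre-incubation 37 °C/5% CO2; compound pinned; 48 h; CellTiter-Glo, 15 min RT; luminescence. MIPE 11-pt from 0.78 nM, NPC 8-pt from 0.59 nM final. Bortezomib 2.3 µM final as positive control.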

[12] = qHTS of pediatric cancer cell lines to identify multiple opportunities for drug repurposing: Primary screen for NB-EBc1 cells (AID 1347095)
Procedure, shortened: as §2

[13] = qHTS of pediatric cancer cell lines to identify multiple opportunities for drug repurposing: Primary screen for U-2 OS cells (AID 1347096); note: nearly all actives have a fitted effect of over 50% in size
Procedure, shortened: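 Cells (500-1,000/well) in growth media were settled 5 h at 37 degrees C, then given compounds for 48 h. Viability was read as CellTiter-Glo luminescence. Primary runs used MIPE at 11 points (0.78 nM-46 µM) and NPC at 8 points (0.59 nM-46 µM); follow-ups used 11 points.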

[14] = qHTS of pediatric cancer cell lines to identify multiple opportunities for drug repurposing: Primary screen for Saos-2 cells (AID 1347097); note: nearly all actives have a fitted effect of over 40% in size
Procedure, shortened: as §2

[15] = P-glycoprotein substrates identified in KB-8-5-11 adenocarcinoma cell line, qHTS therapeutic library screen (AID 1346987); note: nearly all actives have a fitted effect of over 65% in size
Procedure, shortened: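 In this qHTS, P-gp-rich KB-8-5-11 cells received library compounds across a concentration range. Viability was quantified by luminescence after 72 h at 37 degree C.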

[16] = target: Atrial natriuretic peptide receptor 1 (Homo sapiens) (UniProt P16066); experiment: Natriuretic polypeptide receptor (hNpr1) antagonism - Pilot screen (AID 1347049; calls by dose curve;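 note: HEK293 cells with hNpr1 and GloSensor cGMP luciferase stimulated by 0.1 nM hNppA; agonist-evoked cGMP luminescence read 20 min after hNppA addition; series mostly up to about 58 µM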)
Chain of Atrial natriuretic peptide receptor 1 (Homo sapiens) (P16066 whole entry, looked up): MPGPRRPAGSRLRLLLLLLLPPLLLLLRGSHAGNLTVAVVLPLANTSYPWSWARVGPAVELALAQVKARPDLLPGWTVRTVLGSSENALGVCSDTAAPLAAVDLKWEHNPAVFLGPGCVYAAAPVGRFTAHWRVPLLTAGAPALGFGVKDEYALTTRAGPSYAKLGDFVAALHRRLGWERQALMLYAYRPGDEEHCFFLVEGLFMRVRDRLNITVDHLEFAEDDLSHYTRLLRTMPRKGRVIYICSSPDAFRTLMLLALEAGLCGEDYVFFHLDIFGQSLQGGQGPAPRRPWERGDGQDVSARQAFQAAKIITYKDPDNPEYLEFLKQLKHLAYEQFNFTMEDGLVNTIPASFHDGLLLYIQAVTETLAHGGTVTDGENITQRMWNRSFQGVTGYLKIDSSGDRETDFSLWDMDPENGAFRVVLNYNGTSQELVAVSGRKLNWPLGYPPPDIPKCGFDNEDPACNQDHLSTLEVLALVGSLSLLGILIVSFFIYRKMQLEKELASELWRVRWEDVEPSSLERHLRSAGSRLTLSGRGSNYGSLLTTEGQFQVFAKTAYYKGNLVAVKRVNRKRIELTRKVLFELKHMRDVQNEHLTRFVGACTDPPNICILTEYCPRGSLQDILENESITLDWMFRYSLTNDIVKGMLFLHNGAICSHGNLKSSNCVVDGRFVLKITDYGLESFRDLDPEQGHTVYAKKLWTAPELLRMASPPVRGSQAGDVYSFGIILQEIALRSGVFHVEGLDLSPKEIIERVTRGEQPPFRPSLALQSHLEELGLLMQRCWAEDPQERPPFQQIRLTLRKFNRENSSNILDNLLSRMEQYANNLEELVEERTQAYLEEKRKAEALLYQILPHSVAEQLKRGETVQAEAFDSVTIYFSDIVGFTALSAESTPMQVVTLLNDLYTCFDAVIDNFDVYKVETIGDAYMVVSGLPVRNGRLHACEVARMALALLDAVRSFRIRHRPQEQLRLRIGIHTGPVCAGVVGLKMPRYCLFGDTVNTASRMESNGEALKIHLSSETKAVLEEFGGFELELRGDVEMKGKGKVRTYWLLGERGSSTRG
Procedure, shortened: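 Cells expressing receptor plus cGMP biosensor are seeded and incubated overnight at 37C, then loaded with GloSensor reagent (2% final) at room temperature for 2 h. Library compounds go on for 30 min. A pre-read precedes agonist (hNppA, 0.1 nM final) and a 20-min readout.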

[17] = target: Atrial natriuretic peptide receptor 2 (Homo sapiens) (UniProt P20594); experiment: Natriuretic polypeptide receptor (hNpr2) antagonism - Pilot subtype selectivity assay (AID 1347050; calls by dose curve)
Chain of Atrial natriuretic peptide receptor 2 (Homo sapiens) (P20594 whole entry, looked up): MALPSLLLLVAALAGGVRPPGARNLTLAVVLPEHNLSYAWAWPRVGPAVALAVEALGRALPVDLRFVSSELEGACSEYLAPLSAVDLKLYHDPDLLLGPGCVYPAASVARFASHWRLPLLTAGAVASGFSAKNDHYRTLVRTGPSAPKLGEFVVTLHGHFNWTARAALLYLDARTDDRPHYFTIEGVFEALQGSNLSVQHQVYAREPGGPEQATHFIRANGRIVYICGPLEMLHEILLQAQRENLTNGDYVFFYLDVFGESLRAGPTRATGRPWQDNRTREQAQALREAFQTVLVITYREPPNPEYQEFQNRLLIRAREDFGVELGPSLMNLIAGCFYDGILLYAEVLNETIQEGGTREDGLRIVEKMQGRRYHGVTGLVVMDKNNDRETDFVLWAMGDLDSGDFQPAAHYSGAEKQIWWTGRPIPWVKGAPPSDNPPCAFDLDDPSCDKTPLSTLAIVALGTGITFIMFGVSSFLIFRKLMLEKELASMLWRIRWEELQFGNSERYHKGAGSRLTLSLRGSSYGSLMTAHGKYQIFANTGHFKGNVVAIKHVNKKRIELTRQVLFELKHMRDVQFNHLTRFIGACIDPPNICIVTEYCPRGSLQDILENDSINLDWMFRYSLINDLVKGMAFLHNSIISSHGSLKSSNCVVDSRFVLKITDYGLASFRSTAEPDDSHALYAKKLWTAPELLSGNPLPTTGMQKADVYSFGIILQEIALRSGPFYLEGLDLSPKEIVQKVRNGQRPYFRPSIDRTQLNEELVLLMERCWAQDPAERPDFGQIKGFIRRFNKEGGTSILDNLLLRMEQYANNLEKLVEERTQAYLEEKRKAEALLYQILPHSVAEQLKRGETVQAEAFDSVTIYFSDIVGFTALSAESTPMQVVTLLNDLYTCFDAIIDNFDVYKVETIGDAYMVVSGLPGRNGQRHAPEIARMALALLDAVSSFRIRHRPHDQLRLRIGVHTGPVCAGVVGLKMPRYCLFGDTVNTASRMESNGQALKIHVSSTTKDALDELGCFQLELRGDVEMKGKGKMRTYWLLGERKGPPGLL
Procedure, shortened: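 Read-out: GloSensor luminescence (CCD imager), baseline vs post-stimulation. HEK293 cells expressing hNpr2; compounds pre-incubated 30-50 min at ambient temperature; hNppC 1 nM final, 20 min.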

[18] = target: Tyrosine-protein phosphatase non-receptor type substrate 1 (Homo sapiens) + Leukocyte surface antigen CD47 (Homo sapiens) (UniProt P78324+Q08722); experiment: CD47-SIRPalpha protein protein interaction - HTRF assay qHTS validation (AID 1347058; active = well fitted curve in the direction sought with a large enough effect in the signal ratio, not every such curve was filed as active; the % refers to the signal ratio; note: series mostly up to about 38 µM)
Chain of Tyrosine-protein phosphatase non-receptor type substrate 1 (Homo sapiens) + Leukocyte surface antigen CD47 (Homo sapiens) (P78324 whole entry, looked up, the tested form may be a part): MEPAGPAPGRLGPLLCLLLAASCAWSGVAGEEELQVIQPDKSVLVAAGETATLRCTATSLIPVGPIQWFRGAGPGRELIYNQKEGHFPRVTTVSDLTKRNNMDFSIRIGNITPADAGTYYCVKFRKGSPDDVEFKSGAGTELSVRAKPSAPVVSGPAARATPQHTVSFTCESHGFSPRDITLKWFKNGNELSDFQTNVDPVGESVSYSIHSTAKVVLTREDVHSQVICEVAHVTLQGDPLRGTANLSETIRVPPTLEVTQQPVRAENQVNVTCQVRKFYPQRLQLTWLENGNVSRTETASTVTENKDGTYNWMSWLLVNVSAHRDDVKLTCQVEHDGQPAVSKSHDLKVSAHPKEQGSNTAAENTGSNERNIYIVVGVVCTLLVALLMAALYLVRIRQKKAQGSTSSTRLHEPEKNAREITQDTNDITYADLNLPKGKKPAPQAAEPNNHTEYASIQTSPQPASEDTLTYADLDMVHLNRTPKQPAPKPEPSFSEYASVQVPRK
Chain of Tyrosine-protein phosphatase non-receptor type substrate 1 (Homo sapiens) + Leukocyte surface antigen CD47 (Homo sapiens) (Q08722 whole entry, looked up, the tested form may be a part): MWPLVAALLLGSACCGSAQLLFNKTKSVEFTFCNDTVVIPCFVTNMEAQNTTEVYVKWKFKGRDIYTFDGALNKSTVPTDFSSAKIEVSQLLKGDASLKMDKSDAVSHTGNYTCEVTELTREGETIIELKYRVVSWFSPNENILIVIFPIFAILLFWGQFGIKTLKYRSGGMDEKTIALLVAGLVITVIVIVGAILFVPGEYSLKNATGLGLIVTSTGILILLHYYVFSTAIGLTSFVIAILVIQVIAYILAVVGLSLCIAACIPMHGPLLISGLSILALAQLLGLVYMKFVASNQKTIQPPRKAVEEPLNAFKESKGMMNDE
Procedure, shortened: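 Soluble extracellular domains (6His-CD47, Avi-tag-biotinylated SIRPalpha) in PBS pH 7.4 with 0.05% IGEPAL CA-630. Compounds were preincubated 30 min at RT with CD47 and anti-His-Eu, then SIRPalpha and SAV-XL665 were added. TR-FRET 665/615 ratio.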

[19] = target: Parathyroid hormone/parathyroid hormone-related peptide receptor (Homo sapiens) (UniProt Q03431); experiment: qHTS for PTHR1 Agonists: Optimization Screen against the NCGC LOPAC library (AID 1347079);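 note: GloSensor cAMP luminescence in HEK-293 GP2 cells expressing human PTHR1 with IBMX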
Chain of Parathyroid hormone/parathyroid hormone-related peptide receptor (Homo sapiens) (Q03431 whole entry, looked up): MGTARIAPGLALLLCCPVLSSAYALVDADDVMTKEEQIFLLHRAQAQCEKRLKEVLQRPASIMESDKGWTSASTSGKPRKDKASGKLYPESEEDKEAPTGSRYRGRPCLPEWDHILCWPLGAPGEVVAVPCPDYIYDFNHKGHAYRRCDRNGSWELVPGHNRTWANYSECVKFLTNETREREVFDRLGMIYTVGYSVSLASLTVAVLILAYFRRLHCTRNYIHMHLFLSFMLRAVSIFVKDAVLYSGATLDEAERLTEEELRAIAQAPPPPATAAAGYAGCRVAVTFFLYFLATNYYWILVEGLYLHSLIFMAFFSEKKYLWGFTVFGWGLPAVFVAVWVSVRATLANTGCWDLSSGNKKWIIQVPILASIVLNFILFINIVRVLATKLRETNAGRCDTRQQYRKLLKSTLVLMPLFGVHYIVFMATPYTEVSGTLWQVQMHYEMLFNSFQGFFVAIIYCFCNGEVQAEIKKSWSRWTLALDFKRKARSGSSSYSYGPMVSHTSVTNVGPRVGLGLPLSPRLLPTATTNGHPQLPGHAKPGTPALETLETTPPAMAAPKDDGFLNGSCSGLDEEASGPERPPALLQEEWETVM
Procedure, shortened: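 Signal increase flags agonism. GP2 cells, derived from HEK-293, express human PTHR1 and a GloSensor cAMP construct.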

Row | Compound | outcome [1] | Potency [2] | Potency [3] | Potency [4] | Potency [5] | Potency [6] | Potency [7] | Potency [8] | Potency [9] | Potency [10] | Potency [11] | Potency [12] | Potency [13] | Potency [14] | Potency [15] | outcome [16] | outcome [17] | outcome [18] | outcome [19]
1 | ClCCN1CCCC1 | inactive | inactive | inactive | inactive | inactive | inactive | inactive | inactive | inactive | inactive | inactive | inactive | inactive | inactive |  |  |  |  | 
2 | C[C@H]1[C@@H]2Cc3ccc(O)cc3[C@@]1(C)CCN2C | inactive | inactive | inactive | inactive | inactive | inactive | inactive | inactive | inactive |  | inactive | inactive | inactive | inactive | inactive |  |  |  | 
3 | Clc1ccc(C(c2ccc(Cl)cc2)C(Cl)(Cl)Cl)cc1 | inactive | inactive | inactive | inactive | inactive | inactive |  | inactive |  | 5.31 µM (active) |  |  | inactive |  | inactive |  |  |  | 
4 | O=c1[nH]c2ccccc2n1C1CCNCC1 | inactive | inactive | inactive | inactive | inactive | inactive | inactive | inactive | inactive |  | inactive | inactive | inactive | inactive |  |  |  |  | 
5 | COc1cc(OC)c(OC)cc1C=O | inactive | inactive | inactive | inactive | inactive | inactive | inactive | inactive | inactive |  | inactive | inactive | inactive | inactive | inactive |  |  |  | 
6 | Clc1cccc(SC2CCNCC2)n1 | inactive | inactive | inactive | inactive | inactive | inactive | inactive | inactive | inactive |  | inactive | inactive | inactive | inactive |  |  |  |  | 
7 | CCC(C)C(C)(COC(N)=O)COC(N)=O (stereo unspecified) | inactive | inactive | inactive | inactive | inactive | inactive | inactive | inactive | inactive | inactive | inactive | inactive | inactive | inactive |  |  |  |  | 
8 | CC(C)(N)Cc1ccccc1Cl | inactive | inactive | inactive | inactive | inactive | inactive | inactive | inactive | inactive | inactive | inactive | inactive | inactive | inactive |  |  |  |  | 
9 | CCN(CCO)CCn1c(Cc2ccccc2)nc2c1c(=O)n(C)c(=O)n2C | inactive | inactive | inactive | inactive | inactive | inactive | inactive | inactive | inactive | inactive | inactive | inactive | inactive | inactive |  |  |  |  | 
10 | C[C@]12CC[C@@H]3c4ccc(OC(=O)N(CCCl)CCCl)cc4CC[C@H]3[C@@H]1CC[C@@H]2OP(=O)(O)O | inactive | inactive | inactive | inactive | inactive | inactive | inactive | 16.6 µM (active) | inactive | inactive | inactive |  | inactive |  | inactive |  |  |  | 
11 | CCc1cc2c(s1)-n1c(C)nnc1CN=C2c1ccccc1Cl | inactive | inactive | inactive | inactive | inactive | inactive | inactive | inactive | inactive | inactive | inactive | inactive | inactive | inactive |  |  |  |  | 
12 | O=C(CCCN1CCC2(CC1)C(=O)NCN2c1ccccc1)c1ccc(F)cc1 |  | inactive | inactive | inactive | inactive | inactive | inactive |  | inactive | inactive |  | inactive | inactive |  |  | inactive | inactive | inactive | inactive
13 | COc1cccc([C@@]2(O)CCCC[C@@H]2CN(C)C)c1 |  | inactive | inactive | inactive | inactive | inactive | inactive | inactive | inactive | inactive | inactive | inactive | inactive | inactive | inactive |  |  |  | 
14 | c1ccc(N2CCNCC2)cc1 | inactive | inactive | inactive | inactive | inactive | inactive | inactive | inactive | inactive |  | inactive | inactive | inactive | inactive |  |  |  |  | 
15 | C[C@]12CCC(=O)C=C1CC[C@@H]1[C@@H]2CC[C@]2(C)C(=O)CC[C@@H]12 | inactive | inactive | inactive | inactive | inactive | inactive | inactive | inactive | inactive | inactive | inactive | inactive | inactive | inactive |  |  |  |  | 
16 | Nc1ccn(C[C@@H](CO)OCP(=O)(O)O)c(=O)n1 |  | inactive | inactive | inactive | inactive |  |  |  |  |  |  |  |  |  | inactive |  |  |  | 
17 | CC(=O)C1CCOC1=O (stereo unspecified) | inactive | inactive | inactive | inactive | inactive | inactive | inactive | inactive | inactive | inactive | inactive | inactive | inactive | inactive |  |  |  |  | 
